# Experimental data as given in article PMC7862700, “An all-to-all approach to the identification of sequence-specific readers for epigenetic DNA modifications on cytosine”.
# Experiments:
# Test in all cases: DAPPL (digital affinity profiling via proximity ligation, sequencing); 10 mM Tris-HCl pH 7.5, 50 mM NaCl, 1 mM DTT, 4% glycerol, room temperature, 30 min; GST-TFs on glutathione beads, 16-mer random dsDNA library, 0.1% formaldehyde crosslink after washing; high values mean tight binding
# FEV = biological target: T1, FEV (Homo sapiens, UniProt Q99581 1-238); conditions: protein: recombinant; tags: N-terminal GST; dsDNA, one strand shown
# T1 sequence: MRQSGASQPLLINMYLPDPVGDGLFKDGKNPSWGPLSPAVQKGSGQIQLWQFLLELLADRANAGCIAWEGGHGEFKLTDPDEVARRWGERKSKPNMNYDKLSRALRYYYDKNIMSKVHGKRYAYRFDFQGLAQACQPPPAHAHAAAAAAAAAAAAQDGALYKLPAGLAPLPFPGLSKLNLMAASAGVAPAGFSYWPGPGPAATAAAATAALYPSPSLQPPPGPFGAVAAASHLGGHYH
# In short: (§1)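 Sequencing on an Illumina NextSeq500 followed washing, crosslinking with 0.1% formaldehyde, proximity ligation (BsaI/T4 ligase, 1 h, 37 °C) and PCR amplification of pools that had been incubated for 30 min at room temperature with 200 nmole of a random double-stranded 16-mer DNA library in Tris/NaCl/DTT/glycerol buffer. Each pool held DNA-barcoded human transcription factors, expressed in yeast as GST fusions and captured on glutathione beads, plus a tag-only sample. Binding signal is a hexamer's read frequency for a factor divided by its frequency in the tag-only sample.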
# ETV5 = ETV5 (Homo sapiens, UniProt P41161 1-510); conditions: protein: recombinant; tags: N-terminal GST; dsDNA, one strand shown
# ETV5, sequence (P41161 whole entry): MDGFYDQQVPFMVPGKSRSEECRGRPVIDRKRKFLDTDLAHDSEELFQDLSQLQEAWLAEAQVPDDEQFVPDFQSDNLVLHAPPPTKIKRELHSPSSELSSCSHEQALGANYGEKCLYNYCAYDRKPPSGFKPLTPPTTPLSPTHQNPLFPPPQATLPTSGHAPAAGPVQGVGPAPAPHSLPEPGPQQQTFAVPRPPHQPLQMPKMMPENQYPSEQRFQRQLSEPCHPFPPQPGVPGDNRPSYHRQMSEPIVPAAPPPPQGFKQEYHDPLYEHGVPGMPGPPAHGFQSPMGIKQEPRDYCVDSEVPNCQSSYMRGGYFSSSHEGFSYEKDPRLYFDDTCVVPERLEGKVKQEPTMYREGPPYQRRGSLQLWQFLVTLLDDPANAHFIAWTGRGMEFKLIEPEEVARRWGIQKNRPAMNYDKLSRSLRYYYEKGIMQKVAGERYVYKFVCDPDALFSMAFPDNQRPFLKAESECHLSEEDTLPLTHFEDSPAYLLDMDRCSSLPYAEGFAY
# In short: as §1
# HSF1 = HSF1 (Homo sapiens, UniProt Q00613 1-529); conditions: protein: recombinant; tags: N-terminal GST; chain copies: 3; dsDNA, one strand shown
# HSF1, sequence (Q00613 whole entry): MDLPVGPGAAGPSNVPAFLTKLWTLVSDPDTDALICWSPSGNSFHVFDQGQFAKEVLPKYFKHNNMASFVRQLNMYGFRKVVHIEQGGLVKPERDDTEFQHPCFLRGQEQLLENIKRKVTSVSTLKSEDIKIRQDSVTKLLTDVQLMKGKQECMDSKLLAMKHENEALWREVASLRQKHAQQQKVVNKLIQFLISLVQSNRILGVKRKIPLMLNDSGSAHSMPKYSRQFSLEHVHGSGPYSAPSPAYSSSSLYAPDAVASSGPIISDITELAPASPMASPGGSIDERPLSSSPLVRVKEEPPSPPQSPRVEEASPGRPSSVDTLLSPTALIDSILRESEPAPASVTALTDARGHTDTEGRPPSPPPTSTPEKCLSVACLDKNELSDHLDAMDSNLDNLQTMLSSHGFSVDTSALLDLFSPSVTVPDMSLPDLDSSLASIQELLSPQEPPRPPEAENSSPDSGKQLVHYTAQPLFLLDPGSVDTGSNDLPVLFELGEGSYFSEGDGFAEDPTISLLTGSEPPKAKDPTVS
# In short: as §1
# SPIC = biological target: T2, SPIC (Homo sapiens, UniProt Q8N5J4 1-248); conditions: protein: recombinant; tags: N-terminal GST; dsDNA, one strand shown
# T2 sequence: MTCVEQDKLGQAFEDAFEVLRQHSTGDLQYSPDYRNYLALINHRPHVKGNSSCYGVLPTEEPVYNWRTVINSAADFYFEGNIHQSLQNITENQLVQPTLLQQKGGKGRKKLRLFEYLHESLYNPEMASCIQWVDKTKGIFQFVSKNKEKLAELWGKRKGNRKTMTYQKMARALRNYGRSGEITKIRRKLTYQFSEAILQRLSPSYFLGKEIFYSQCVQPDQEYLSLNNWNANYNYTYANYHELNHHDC
# In short: as §1
# ELF4 = ELF4 (Homo sapiens, UniProt Q99607 1-663); conditions: protein: recombinant; tags: N-terminal GST; dsDNA, one strand shown
# ELF4, sequence (Q99607 whole entry): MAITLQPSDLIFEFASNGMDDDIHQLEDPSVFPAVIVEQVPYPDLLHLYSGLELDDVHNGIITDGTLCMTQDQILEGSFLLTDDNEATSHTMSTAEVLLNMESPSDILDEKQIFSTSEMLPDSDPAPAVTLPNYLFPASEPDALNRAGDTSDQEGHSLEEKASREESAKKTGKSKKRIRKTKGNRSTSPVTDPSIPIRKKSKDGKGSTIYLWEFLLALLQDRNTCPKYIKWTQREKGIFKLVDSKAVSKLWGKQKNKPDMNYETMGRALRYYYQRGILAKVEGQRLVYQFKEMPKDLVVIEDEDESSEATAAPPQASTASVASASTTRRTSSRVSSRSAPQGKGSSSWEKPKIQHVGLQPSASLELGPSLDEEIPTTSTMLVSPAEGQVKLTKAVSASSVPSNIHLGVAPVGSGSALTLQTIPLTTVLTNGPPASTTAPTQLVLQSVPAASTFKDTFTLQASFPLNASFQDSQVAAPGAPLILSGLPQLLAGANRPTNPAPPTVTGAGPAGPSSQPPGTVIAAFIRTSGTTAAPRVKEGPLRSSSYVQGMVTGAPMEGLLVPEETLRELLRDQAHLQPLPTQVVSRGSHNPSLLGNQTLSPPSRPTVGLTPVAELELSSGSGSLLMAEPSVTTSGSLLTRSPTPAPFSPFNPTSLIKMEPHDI
# In short: as §1
# ELK4 = biological target: T3, ELK4 (Homo sapiens, UniProt P28324-2 1-405); conditions: protein: recombinant; tags: N-terminal GST; dsDNA, one strand shown
# T3 sequence: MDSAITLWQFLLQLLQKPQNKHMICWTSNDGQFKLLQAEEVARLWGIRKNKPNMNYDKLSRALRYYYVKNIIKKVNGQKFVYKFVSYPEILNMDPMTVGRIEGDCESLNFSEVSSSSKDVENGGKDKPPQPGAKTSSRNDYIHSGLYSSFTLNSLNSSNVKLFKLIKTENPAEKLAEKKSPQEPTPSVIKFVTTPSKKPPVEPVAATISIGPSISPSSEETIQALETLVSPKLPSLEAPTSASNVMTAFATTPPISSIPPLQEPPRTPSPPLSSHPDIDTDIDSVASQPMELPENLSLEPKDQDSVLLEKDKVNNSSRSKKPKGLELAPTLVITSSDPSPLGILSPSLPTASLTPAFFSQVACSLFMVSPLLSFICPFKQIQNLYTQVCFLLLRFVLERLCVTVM
# In short: as §1
# ETV2 = biological target: T4, ETV2 (Homo sapiens, UniProt O00321 1-342); conditions: protein: recombinant; tags: N-terminal GST; dsDNA, one strand shown
# T4 sequence: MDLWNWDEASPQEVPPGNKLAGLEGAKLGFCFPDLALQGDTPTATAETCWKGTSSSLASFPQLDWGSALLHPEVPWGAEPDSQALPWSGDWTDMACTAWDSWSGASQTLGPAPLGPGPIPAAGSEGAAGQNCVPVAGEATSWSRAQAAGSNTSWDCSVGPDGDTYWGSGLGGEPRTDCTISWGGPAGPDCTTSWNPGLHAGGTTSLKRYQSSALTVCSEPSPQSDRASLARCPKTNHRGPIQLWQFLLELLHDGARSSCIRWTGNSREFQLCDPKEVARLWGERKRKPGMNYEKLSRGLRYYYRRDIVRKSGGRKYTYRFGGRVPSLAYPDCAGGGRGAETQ
# In short: as §1
# ELF3 = biological target: T5, ELF3 (Homo sapiens, UniProt P78545 1-371); conditions: protein: recombinant; tags: N-terminal GST; dsDNA, one strand shown
# T5 sequence: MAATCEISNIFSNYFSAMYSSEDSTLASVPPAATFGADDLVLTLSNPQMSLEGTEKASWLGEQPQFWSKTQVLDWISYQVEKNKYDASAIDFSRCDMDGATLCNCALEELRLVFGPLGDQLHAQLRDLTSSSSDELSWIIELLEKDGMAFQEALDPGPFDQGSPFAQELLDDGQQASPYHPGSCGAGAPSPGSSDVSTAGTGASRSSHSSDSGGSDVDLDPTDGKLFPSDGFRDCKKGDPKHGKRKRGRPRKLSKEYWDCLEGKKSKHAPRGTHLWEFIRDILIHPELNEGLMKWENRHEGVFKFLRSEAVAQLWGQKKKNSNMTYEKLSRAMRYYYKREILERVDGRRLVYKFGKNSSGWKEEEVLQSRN
# In short: as §1
# CRX = CRX (Homo sapiens, UniProt O43186 1-299); conditions: protein: recombinant; tags: N-terminal GST; dsDNA, one strand shown
# CRX, sequence (O43186 whole entry): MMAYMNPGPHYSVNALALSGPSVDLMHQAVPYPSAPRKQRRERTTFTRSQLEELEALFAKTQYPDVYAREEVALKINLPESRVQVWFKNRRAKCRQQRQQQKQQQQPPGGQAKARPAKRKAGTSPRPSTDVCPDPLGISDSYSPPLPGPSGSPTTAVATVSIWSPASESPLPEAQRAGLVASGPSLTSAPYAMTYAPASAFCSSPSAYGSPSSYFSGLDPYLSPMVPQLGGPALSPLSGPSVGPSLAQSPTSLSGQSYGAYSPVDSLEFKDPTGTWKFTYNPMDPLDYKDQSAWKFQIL
# In short: as §1
# ETV1 = ETV1 (Homo sapiens, UniProt P50549 1-477); conditions: protein: recombinant; tags: N-terminal GST; dsDNA, one strand shown
# ETV1, sequence (P50549 whole entry): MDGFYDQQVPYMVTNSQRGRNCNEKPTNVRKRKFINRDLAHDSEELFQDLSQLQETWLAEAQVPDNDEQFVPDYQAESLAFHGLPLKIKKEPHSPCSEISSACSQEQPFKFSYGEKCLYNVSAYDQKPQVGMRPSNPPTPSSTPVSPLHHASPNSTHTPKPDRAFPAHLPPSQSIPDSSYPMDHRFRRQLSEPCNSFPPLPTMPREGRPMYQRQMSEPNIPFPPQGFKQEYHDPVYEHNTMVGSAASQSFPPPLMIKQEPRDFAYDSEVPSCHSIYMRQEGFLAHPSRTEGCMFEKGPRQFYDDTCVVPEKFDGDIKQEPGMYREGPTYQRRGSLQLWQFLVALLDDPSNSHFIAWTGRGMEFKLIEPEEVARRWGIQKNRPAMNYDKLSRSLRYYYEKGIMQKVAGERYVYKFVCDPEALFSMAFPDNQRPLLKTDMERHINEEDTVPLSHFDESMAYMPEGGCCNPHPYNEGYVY
# In short: as §1
# ERF = biological target: T6, ERF (Homo sapiens, UniProt P50548 1-548); conditions: protein: recombinant; tags: N-terminal GST; dsDNA, one strand shown
# T6 sequence: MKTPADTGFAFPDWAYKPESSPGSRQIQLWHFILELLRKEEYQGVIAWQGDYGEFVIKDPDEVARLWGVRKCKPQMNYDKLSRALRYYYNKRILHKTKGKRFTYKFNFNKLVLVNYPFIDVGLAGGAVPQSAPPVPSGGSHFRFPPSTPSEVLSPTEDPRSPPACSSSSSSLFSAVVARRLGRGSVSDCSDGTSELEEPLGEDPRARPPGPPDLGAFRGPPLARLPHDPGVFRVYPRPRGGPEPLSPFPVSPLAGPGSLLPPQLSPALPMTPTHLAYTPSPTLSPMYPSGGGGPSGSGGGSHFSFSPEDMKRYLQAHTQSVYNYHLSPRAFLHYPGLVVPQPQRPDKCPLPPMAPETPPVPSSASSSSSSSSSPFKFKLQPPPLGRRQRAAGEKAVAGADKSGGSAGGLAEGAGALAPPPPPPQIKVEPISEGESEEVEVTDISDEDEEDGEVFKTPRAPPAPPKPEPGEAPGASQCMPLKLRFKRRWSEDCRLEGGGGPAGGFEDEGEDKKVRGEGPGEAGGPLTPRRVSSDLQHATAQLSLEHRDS
# In short: as §1
# ETV3L = biological target: T7, ETV3L (Homo sapiens, UniProt Q6ZN32 1-361); conditions: protein: recombinant; tags: N-terminal GST; dsDNA, one strand shown
# T7 sequence: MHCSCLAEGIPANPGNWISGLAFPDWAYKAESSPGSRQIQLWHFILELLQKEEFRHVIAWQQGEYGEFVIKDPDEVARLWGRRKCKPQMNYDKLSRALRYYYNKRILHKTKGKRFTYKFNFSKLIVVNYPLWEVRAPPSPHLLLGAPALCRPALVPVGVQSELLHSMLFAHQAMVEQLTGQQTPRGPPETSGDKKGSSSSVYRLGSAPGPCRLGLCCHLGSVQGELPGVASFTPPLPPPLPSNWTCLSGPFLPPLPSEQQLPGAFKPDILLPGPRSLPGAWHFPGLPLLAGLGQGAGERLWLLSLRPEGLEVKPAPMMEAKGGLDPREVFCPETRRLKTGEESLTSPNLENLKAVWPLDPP
# In short: as §1
# ETS2 = biological target: T8, ETS2 (Homo sapiens, UniProt P15036 1-469); conditions: protein: recombinant; tags: N-terminal GST; dsDNA, one strand shown
# T8 sequence: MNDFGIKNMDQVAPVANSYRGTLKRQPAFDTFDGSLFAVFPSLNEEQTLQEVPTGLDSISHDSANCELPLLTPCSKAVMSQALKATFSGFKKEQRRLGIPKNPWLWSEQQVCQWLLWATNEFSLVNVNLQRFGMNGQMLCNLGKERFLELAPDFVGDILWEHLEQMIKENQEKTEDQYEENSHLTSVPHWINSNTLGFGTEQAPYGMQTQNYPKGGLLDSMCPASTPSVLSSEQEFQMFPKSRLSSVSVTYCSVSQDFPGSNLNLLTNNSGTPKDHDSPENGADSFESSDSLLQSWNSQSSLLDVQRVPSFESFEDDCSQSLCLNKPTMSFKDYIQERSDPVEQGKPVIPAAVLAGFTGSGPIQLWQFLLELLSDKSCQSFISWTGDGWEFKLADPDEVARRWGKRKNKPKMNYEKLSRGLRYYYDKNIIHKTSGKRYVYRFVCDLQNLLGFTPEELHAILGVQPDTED
# In short: as §1
# SPDEF = biological target: T9, SPDEF (Homo sapiens, UniProt O95238 1-335); conditions: protein: recombinant; tags: N-terminal GST; dsDNA, one strand shown
# T9 sequence: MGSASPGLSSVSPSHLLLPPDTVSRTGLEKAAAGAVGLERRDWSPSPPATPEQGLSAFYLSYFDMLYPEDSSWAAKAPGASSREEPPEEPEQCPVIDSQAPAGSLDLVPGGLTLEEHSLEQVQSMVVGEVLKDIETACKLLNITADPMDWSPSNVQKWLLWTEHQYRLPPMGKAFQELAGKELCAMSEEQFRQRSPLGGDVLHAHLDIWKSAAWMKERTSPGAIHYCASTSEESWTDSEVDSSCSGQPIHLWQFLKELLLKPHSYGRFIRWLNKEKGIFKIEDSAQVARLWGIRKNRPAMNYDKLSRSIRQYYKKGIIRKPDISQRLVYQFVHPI
# In short: as §1
# ETV7 = biological target: T10, ETV7 (Homo sapiens, UniProt Q9Y603 1-341); conditions: protein: recombinant; tags: N-terminal GST; dsDNA, one strand shown
# T10 sequence: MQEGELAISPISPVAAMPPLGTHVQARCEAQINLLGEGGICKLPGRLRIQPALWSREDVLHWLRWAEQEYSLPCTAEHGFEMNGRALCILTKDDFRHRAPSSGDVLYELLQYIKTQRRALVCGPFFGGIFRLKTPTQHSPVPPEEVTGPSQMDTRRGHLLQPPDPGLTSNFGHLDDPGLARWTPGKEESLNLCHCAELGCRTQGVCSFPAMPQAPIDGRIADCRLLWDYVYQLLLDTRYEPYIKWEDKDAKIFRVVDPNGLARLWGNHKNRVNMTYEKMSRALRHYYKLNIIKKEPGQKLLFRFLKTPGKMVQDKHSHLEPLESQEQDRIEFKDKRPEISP
# In short: as §1
# ELF5 = biological target: T11, ELF5 (Homo sapiens, UniProt Q9UKW6-2 1-255); conditions: protein: recombinant; tags: N-terminal GST; dsDNA, one strand shown
# T11 sequence: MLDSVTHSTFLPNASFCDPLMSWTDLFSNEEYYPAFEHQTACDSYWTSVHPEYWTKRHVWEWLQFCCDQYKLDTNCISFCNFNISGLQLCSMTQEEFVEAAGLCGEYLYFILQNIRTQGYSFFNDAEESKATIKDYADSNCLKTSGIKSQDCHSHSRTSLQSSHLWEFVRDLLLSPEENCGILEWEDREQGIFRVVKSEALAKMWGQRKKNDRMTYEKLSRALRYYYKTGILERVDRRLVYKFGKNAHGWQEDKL
# In short: as §1
# ETV3 = biological target: T12, ETV3 (Homo sapiens, UniProt P41162-2 1-143); conditions: protein: recombinant; tags: N-terminal GST; dsDNA, one strand shown
# T12 sequence: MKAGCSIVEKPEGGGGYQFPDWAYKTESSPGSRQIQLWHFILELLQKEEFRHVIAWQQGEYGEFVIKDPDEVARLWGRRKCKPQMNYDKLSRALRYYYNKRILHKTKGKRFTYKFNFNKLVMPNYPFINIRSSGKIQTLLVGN
# In short: as §1
# ETV6 = ETV6 (Homo sapiens, UniProt P41212 1-452); conditions: protein: recombinant; tags: N-terminal GST; dsDNA, one strand shown
# ETV6, sequence (P41212 whole entry): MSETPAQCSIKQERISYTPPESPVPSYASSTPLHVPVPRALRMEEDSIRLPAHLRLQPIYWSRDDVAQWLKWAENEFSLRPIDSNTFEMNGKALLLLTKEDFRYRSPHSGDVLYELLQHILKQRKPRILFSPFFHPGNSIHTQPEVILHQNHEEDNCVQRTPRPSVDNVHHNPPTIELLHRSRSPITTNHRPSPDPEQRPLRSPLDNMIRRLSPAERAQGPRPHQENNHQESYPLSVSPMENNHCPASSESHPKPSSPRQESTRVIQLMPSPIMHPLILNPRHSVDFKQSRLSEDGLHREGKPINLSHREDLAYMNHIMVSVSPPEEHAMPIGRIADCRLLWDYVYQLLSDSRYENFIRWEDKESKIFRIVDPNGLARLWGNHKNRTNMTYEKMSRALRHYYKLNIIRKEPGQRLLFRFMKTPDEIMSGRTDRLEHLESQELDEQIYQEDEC
# In short: as §1
sequence,measurement,setting,value
CGAACC,binding signal,FEV,"1.24 fold enrichment (6-mer frequency, TF over GST control)"
same,binding signal,ETV5,"1.21 fold enrichment (6-mer frequency, TF over GST control)"
same,binding signal,HSF1,"1.47 fold enrichment (6-mer frequency, TF over GST control)"
same,binding signal,SPIC,"1.23 fold enrichment (6-mer frequency, TF over GST control)"
same,binding signal,ELF4,"1.26 fold enrichment (6-mer frequency, TF over GST control)"
same,binding signal,ELK4,"1.26 fold enrichment (6-mer frequency, TF over GST control)"
same,binding signal,ETV2,"1.2 fold enrichment (6-mer frequency, TF over GST control)"
same,binding signal,ELF3,"1.24 fold enrichment (6-mer frequency, TF over GST control)"
same,binding signal,CRX,"1.02 fold enrichment (6-mer frequency, TF over GST control)"
same,binding signal,ETV1,"1.13 fold enrichment (6-mer frequency, TF over GST control)"
same,binding signal,ERF,"1.12 fold enrichment (6-mer frequency, TF over GST control)"
same,binding signal,ETV3L,"1.15 fold enrichment (6-mer frequency, TF over GST control)"
same,binding signal,ETS2,"1.14 fold enrichment (6-mer frequency, TF over GST control)"
same,binding signal,SPDEF,"1.23 fold enrichment (6-mer frequency, TF over GST control)"
same,binding signal,ETV7,"1.11 fold enrichment (6-mer frequency, TF over GST control)"
same,binding signal,ELF5,"1.09 fold enrichment (6-mer frequency, TF over GST control)"
same,binding signal,ETV3,"1.07 fold enrichment (6-mer frequency, TF over GST control)"
same,binding signal,ETV6,"1.1 fold enrichment (6-mer frequency, TF over GST control)"
